The panel holds about 83,000 compounds, 20% with a hit somewhere; the sample as a whole holds those more often.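 Note: values are percent growth. 100 is the growth of untreated cells, values between 100 and 0 indicate rising inhibition; between -100 and 0 indicates cell death.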 Active and inactive are the calls of the source. How the source made its calls: active means growth percent below 10; inactive means the rest.
What was measured:
Experiment in all cases: NCI-60 one-dose screen, 48 h (100 = growth as untreated, 0 = no growth, -100 = all killed)
Details in all cases: 10 µM unless noted
NCI-H23 lung = system: NCI-H23 lung
NCI-H226 lung = system: NCI-H226 lung
NCI-H322M lung = system: NCI-H322M lung
HOP-62 NSCLC = system: HOP-62 NSCLC
NCI-H460 lung = system: NCI-H460 lung
HOP-92 NSCLC = system: HOP-92 NSCLC
NCI-H522 lung = system: NCI-H522 lung
A549/ATCC NSCLC = system: A549/ATCC NSCLC
786-0 renal = system: 786-0 renal
COLO 205 colon = system: COLO 205 colon

Measured: growth

CSC(=S)N/N=C(\C)c1ccccn1
active: NCI-H226 lung 5.78% | NCI-H322M lung 8.08% | NCI-H460 lung -18.1% | NCI-H522 lung -3.86%
inactive: NCI-H23 lung 33.6% | HOP-62 NSCLC 21.6% | HOP-92 NSCLC 31.3% | A549/ATCC NSCLC 10.3% | 786-0 renal 16.9% | COLO 205 colon 24%

CCCc1n(Cc2ccc3ccccc3n2)cc[n+]1Cc1ccc2ccccc2c1
active: NCI-H23 lung -11.6% | HOP-62 NSCLC 8.38% | NCI-H460 lung 7.73% | HOP-92 NSCLC -18.6% | NCI-H522 lung -0.784% | COLO 205 colon -50%
inactive: NCI-H226 lung 12.3% | NCI-H322M lung 25.7% | A549/ATCC NSCLC 39.1% | 786-0 renal 34.7%

COc1ccc(CCN2COc3c([C@@H](C)CCC=C(C)C)ccc(C)c3C2)cc1OC
inactive: NCI-H23 lung 39.1% | NCI-H226 lung 82.3% | NCI-H322M lung 88.2% | HOP-62 NSCLC 73.4% | NCI-H460 lung 34.5% | NCI-H522 lung 64.7% | A549/ATCC NSCLC 74.3% | 786-0 renal 52.4%
active: HOP-92 NSCLC -1.29% | COLO 205 colon -92.9%

Cc1cc(Cl)c2ccc(N(C)C)cc2n1
inactive: NCI-H23 lung 100% | NCI-H226 lung 97.6% | NCI-H322M lung 110% | HOP-62 NSCLC 95.5% | NCI-H460 lung 106% | HOP-92 NSCLC 102% | A549/ATCC NSCLC 94.9% | 786-0 renal 99% | COLO 205 colon 102%
active: NCI-H522 lung -10.1%

Oc1[nH]c2ccc(Cl)cc2c1/C=c1/ccc2c(c1)N=C(c1ccc(F)cc1)N=2
inactive: NCI-H23 lung 74.5% | NCI-H226 lung 89.9% | NCI-H322M lung 84.1% | HOP-62 NSCLC 74.5% | NCI-H460 lung 74.2% | HOP-92 NSCLC 34.2% | NCI-H522 lung 80.7% | A549/ATCC NSCLC 71.4% | 786-0 renal 76% | COLO 205 colon 97.6%

Cc1ccc(O)c(Cc2ccccc2)c1
inactive: NCI-H23 lung 101% | NCI-H226 lung 106% | NCI-H322M lung 112% | HOP-62 NSCLC 96.2% | NCI-H460 lung 99% | HOP-92 NSCLC 52.7% | NCI-H522 lung 93.5% | A549/ATCC NSCLC 101% | 786-0 renal 107% | COLO 205 colon 111%

Cc1nc2n[nH]c(N)c2nc1C
inactive: NCI-H23 lung 102% | NCI-H226 lung 99.9% | NCI-H322M lung 93.1% | HOP-62 NSCLC 104% | NCI-H460 lung 111% | HOP-92 NSCLC 100% | NCI-H522 lung 93.9% | A549/ATCC NSCLC 99.2% | 786-0 renal 105% | COLO 205 colon 109%

O=S(=O)(NCC[C@@H]1C[C@H]1c1ccc2ccccc2c1)c1ccc(C(F)(F)F)cc1
inactive: NCI-H23 lung 84.9% | NCI-H226 lung 86.1% | NCI-H322M lung 100% | HOP-62 NSCLC 105% | NCI-H460 lung 96.1% | HOP-92 NSCLC 91.4% | NCI-H522 lung 83.8% | A549/ATCC NSCLC 85.3% | 786-0 renal 96.3% | COLO 205 colon 105%

CSCCC1NC(=O)C(C(C)=Nc2ccccc2)=C1O (stereo not given)
inactive: NCI-H23 lung 105% | NCI-H226 lung 112% | NCI-H322M lung 102% | HOP-62 NSCLC 107% | NCI-H460 lung 114% | HOP-92 NSCLC 108% | NCI-H522 lung 116% | A549/ATCC NSCLC 101% | 786-0 renal 98.9% | COLO 205 colon 105%

CCCCCCCCCCCCCCCCCC1=NC(C)(C)CN1C(C)(C)CO
active: NCI-H23 lung -14.5% | HOP-62 NSCLC -100% | NCI-H460 lung -100% | HOP-92 NSCLC -6.66% | NCI-H522 lung -84.8% | A549/ATCC NSCLC -93.8% | 786-0 renal -37.5% | COLO 205 colon -99.8%
inactive: NCI-H226 lung 22.9% | NCI-H322M lung 16.3%

COc1cc(C(=O)/C=C/c2cn(-c3ccccc3)nc2-c2cccc(Nc3ccnc4cc(Cl)ccc34)c2)cc(OC)c1OC
inactive: NCI-H23 lung 100% | NCI-H226 lung 98.1% | NCI-H322M lung 88.1% | HOP-62 NSCLC 78.2% | NCI-H460 lung 90.5% | HOP-92 NSCLC 73.3% | NCI-H522 lung 106% | A549/ATCC NSCLC 91.5% | 786-0 renal 89% | COLO 205 colon 88.9%

COc1cc(C2C=C(C)N=C3SC=NN32)cc(OC)c1OC (stereo not given)
inactive: NCI-H23 lung 100% | NCI-H226 lung 108% | NCI-H322M lung 112% | HOP-62 NSCLC 102% | NCI-H460 lung 108% | HOP-92 NSCLC 91.4% | NCI-H522 lung 104% | A549/ATCC NSCLC 101% | 786-0 renal 112% | COLO 205 colon 115%

Cc1cc(C)c([O-])c(CN(C)CCN(C)Cc2cc(C)cc(C)c2[O-])c1.O=C([O-])c1cccc(C(=O)[O-])n1.[Ti+4]
inactive: NCI-H23 lung 10.4% | NCI-H226 lung 31% | HOP-62 NSCLC 12.5% | A549/ATCC NSCLC 23.3% | 786-0 renal 11.9%
active: NCI-H322M lung 8.44% | NCI-H460 lung -68.7% | HOP-92 NSCLC -53.1% | NCI-H522 lung -47% | COLO 205 colon 2.03%

Nc1nc2c(c3ncccc13)C(c1ccccc1)Cc1ncccc1-2 (stereo not given)
inactive: NCI-H23 lung 83.3% | NCI-H226 lung 88.4% | NCI-H322M lung 102% | HOP-62 NSCLC 72.1% | NCI-H460 lung 92% | HOP-92 NSCLC 96.1% | NCI-H522 lung 42.9% | A549/ATCC NSCLC 72.3% | 786-0 renal 104% | COLO 205 colon 87.8%
